Data from PubChem BioAssay (Tox21).
Records with an inconclusive call do not appear. Active and inactive are the calls of the source. Unless noted, calls come from the whole dose curve.

How the values were obtained:
[1] = Nuclear factor erythroid 2-related factor 2/antioxidant responsive element (Nrf2/ARE) small molecule agonists: qHTS cell viability counter screen in human keratinocytes (AID 1919968; active = well fitted curve in the direction sought with a large enough effect in the repeat runs; an effect the other way counts as inactive or inconclusive; note: nearly all actives have a fitted effect of over 55% in size; note: potency is the fitted concentration of half-maximal effect)
Summary of the method: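 In human HaCaT keratinocytes stably expressing an ARE-driven luciferase, compound exposure lasted 23 h at 37 C under 5% CO2. Viable cells are quantified with a protease-based fluorogenic reagent (CellTiter-Fluor) read 1 h after addition.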

[2] = Nuclear factor erythroid 2-related factor 2/antioxidant responsive element (Nrf2/ARE) small molecule agonists: luciferase reporter gene qHTS assay in human keratinocytes (AID 1919969); note: nearly all actives have a fitted effect of over 35% in size; note: potency is the fitted concentration of half-maximal effect
[3] = target: Gonadotropin-releasing hormone receptor (Homo sapiens) (UniProt P30968); assay: Human gonadotropin-releasing hormone receptor (GnRHR) small molecule agonists, calcium flux assay in GnRHR-HEK293 cells (AID 1920063); note: nearly all actives have a fitted effect of over 35% in size; note: potency is the fitted concentration of half-maximal effect
Summary of the method: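 Intracellular calcium rise is the read-out: engineered human GnRHR HEK293 cells, dye-loaded, are exposed to DMSO-dissolved compounds and fluorescence at Ex/Em 480/540 is tracked for 3 min.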

[4] = target: KiSS-1 receptor (Homo sapiens) (UniProt Q969F8); assay: Human kisspeptin (KISS1R) small molecule agonists, calcium flux assay in KISS1R-HEK293 cells (AID 1920064; active = well fitted curve in the direction sought with a large enough effect in the repeat runs; an effect the other way counts as inactive or inconclusive)
Summary of the method: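 Concentration-response testing used 15 concentrations in triplicate on human KISS1R-expressing HEK293 cells. Calcium-dependent fluorescence (Ex/Em 480/540) was followed kinetically for 3 min after compound transfer.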

[5] = G protein-coupled receptor (GPCR) small molecule agonists, calcium flux assay: HEK293 wild type cell line counter screen (AID 1920065)
Summary of the method: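 Fluorescence intensity signals activation. After overnight (18 h) culture and a 1 h calcium dye load at 37 C, compounds are added by pin tool and the plate read at 480/540 nm for 3 min in 1 s steps.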

[6] = p53 small molecule agonists, cell-based qHTS assay with human liver microsomes (AID 1963577)
Summary of the method: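 p53RE-bla reporter cells were pre-incubated 5 h at 37 C, then treated with compounds plus human liver microsomes (0.5 mg/mL final) and NADPH (0.5 mg/mL final) for 16 h at 37 C. Beta-lactamase activity was read by LiveBLAzer fluorescence after 2 h at room temperature.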

[7] = p53 small molecule agonists, cell-based qHTS assay with rat liver microsomes (AID 1963578)
Summary of the method: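 p53RE-bla cells were exposed to compounds together with rat liver microsomes (0.5 mg/mL final) and NADPH (0.5 mg/mL final) for 16 h at 37 C, then read by LiveBLAzer beta-lactamase fluorescence after 2 h at room temperature.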

[8] = p53 small molecule agonists, cell-based qHTS assay with human liver microsomes: qHTS cell viability counter screen (AID 1963579); note: nearly all actives have a fitted effect of over 45% in size; note: potency is the fitted concentration of half-maximal effect
Summary of the method: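 p53RE-bla cells (4,000/well) were pre-incubated 5 h at 37 C, then given compounds in DMSO plus human liver microsomes (0.5 mg/mL final) and NADPH (0.5 mg/mL final) for 16 h at 37 C. Viability was read by CellTiter-Glo luminescence.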

[9] = p53 small molecule agonists, cell-based qHTS assay with rat liver microsomes: qHTS cell viability counter screen (AID 1963580); note: nearly all actives have a fitted effect of over 45% in size; note: potency is the fitted concentration of half-maximal effect
Summary of the method: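 Cytotoxicity counter screen: intracellular ATP read by CellTiter-Glo luminescence in the p53 reporter wells. HCT-116 p53RE-bla cells were treated for 16 h at 37 C alongside rat liver microsomes and NADPH, each 0.5 mg/mL final.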

[10] = p53 small molecule agonists, cell-based qHTS assay (AID 1963582; active = well fitted activation curve with a large enough effect in the signal ratio in the repeat runs, not every such curve was filed as active; the % refers to the signal ratio)
Summary of the method: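 After plating, p53RE-bla cells sat 5 h in the incubator; compounds or DMSO vehicle were pinned in; a 16 h incubation at 37 C followed; FRET substrate was added and, 2 h later at RT, fluorescence was measured.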

[11] = target: Beta-2 adrenergic receptor (Homo sapiens) (UniProt P07550); assay: Adrenergic beta2 receptor (ADRB2) small molecule antagonists, cell-based qHTS assay (AID 1963592); note: series mostly up to about 92 µM; nearly all actives have a fitted effect of over 50% in size
Summary of the method: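 Assay format: CHO-ADRB2 cells, 18-20hr seeding at 37C/5% CO2, then compound plus 1nM isoproterenol agonist mix for 0.5hr RT. Homogeneous time-resolved fluorescence cAMP detection after 1hr, expressed as 665/615 nm ratio.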

[12] = target: D(2) dopamine receptor (Homo sapiens) (UniProt P14416); assay: Dopamine D2 receptor (DRD2) small molecule antagonists, cell-based qHTS assay (AID 1963595; active = well fitted inhibition curve with a large enough effect in the signal ratio in the repeat runs, with a control signal flat; the % refers to the signal ratio; note: potency is the fitted concentration of half-maximal effect)
Summary of the method: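 DRD2-HEK293; 0.1 mM Ro20-1724; cpd 10 min RT; NKH477 200 nM + quinpirole 12 nM, 30 min RT; HTRF cAMP (cAMP-d2/anti-cAMP cryptate), 665/620 nm ratio after 1 h.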

[13] = target: 5-hydroxytryptamine receptor 2A (Homo sapiens) (UniProt P28223); assay: 5-hydroxytryptamine receptor 2A (HTR2A) small molecule antagonists, cell-based qHTS assay (AID 1963586); note: nearly all actives have a fitted effect of over 45% in size; note: potency is the fitted concentration of half-maximal effect
Summary of the method: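 CHO cells stably expressing human HTR2A were plated for 18 h at 37 C, then loaded with calcium dye for 1 h. Compounds were preincubated 5 min at room temperature before DOI (4 nM solution) was added. Kinetic fluorescence was read for 3 min.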

[14] = target: 5-hydroxytryptamine receptor 2A (Homo sapiens) (UniProt P28223); assay: 5-hydroxytryptamine receptor 2A (HTR2A) small molecule agonists, cell-based qHTS assay (AID 1963587); note: nearly all actives have a fitted effect of over 30% in size; note: potency is the fitted concentration of half-maximal effect
Summary of the method: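 Kinetic calcium-flux fluorescence (2 min, 1 sec intervals) after compound addition in agonist mode. HTR2A-CHO cells were cultured 18 h, then dye-loaded 1 h at 37 C.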

[15] = target: Muscarinic acetylcholine receptor M1 (Homo sapiens) (UniProt P11229); assay: Cholinergic receptor muscarinic 1 (CHRM1) small molecule antagonists, cell-based qHTS assay (AID 1963588); note: nearly all actives have a fitted effect of over 40% in size; note: potency is the fitted concentration of half-maximal effect
Summary of the method: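 Compounds were tested at 15 concentrations in three independent runs. Dye-loaded CHRM1-CHO cells were exposed 5 min at room temperature before stimulation by acetylcholine added at 50nM. Intracellular calcium was read kinetically on FDSS for 3 min.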

[16] = target: Muscarinic acetylcholine receptor M1 (Homo sapiens) (UniProt P11229); assay: Cholinergic receptor muscarinic 1 (CHRM1) small molecule agonists, cell-based qHTS assay (AID 1963589); note: nearly all actives have a fitted effect of over 35% in size
Summary of the method: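 Fluorescent calcium dye reports M1 activation in stably transfected CHO cells. Compounds, 15 concentrations, added after 1 h dye loading at 37 C; kinetic reading at 1 sec intervals.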

[17] = cAMP Responsive Elements (CRE) small molecule agonists, cell-based qHTS assay (AID 1963590)
Summary of the method: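 Compound exposure lasted 3 h at 37 C/5% CO2 in CRE-bla HEK 293T cells grown in assay medium with 10% dialyzed FBS and 25 mM HEPES. Reporter signal came from LiveBLAzer B/G FRET substrate, 2 h, room temperature.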

[18] = cAMP Responsive Elements (CRE) small molecule antagonists, cell-based qHTS assay (AID 1963591; active = well fitted inhibition curve with a large enough effect in the signal ratio in the repeat runs, not every such curve was filed as active; the % refers to the signal ratio)
Summary of the method: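 Stimulation used NKH477 at a final 0.25 uM for 3 h in compound-treated CRE-bla HEK293T cells, seeded 18 h beforehand. Reporter activity was measured with LiveBLAzer B/G FRET substrate after 2 h at room temperature.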

[19] = target: D(2) dopamine receptor (Homo sapiens) (UniProt P14416); assay: Dopamine D2 receptor (DRD2) small molecule agonists, cell-based qHTS assay (AID 1963594); note: nearly all actives have a fitted effect of over 35% in size; note: potency is the fitted concentration of half-maximal effect
Summary of the method: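 cAMP accumulation in DRD2-HEK293 cells measured by HTRF after 1 h detection; compounds added 10 min before NKH477 (200nM […]) forskolin-analogue stimulation, 30 min at room temperature, with Ro20-1724 present at 0.1 mM final.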

[20] = target: Beta-2 adrenergic receptor (Homo sapiens) (UniProt P07550); assay: Adrenergic beta2 receptor (ADRB2) small molecule agonists, cell-based qHTS assay (AID 1963593);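 note: CHO cells stably overexpressing human ADRB2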
Summary of the method: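 CHO cells stably over-expressing ADRB2 were plated overnight at 37C, then dosed with compounds plus a stimulation mix containing 100uM IBMX and 25uM Ro-20-1724 for 0.5hr at room temperature. cAMP was measured by HTRF competition, 1hr.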

Measured: Potency

Sequence of Gonadotropin-releasing hormone receptor (Homo sapiens) (P30968 whole entry, looked up): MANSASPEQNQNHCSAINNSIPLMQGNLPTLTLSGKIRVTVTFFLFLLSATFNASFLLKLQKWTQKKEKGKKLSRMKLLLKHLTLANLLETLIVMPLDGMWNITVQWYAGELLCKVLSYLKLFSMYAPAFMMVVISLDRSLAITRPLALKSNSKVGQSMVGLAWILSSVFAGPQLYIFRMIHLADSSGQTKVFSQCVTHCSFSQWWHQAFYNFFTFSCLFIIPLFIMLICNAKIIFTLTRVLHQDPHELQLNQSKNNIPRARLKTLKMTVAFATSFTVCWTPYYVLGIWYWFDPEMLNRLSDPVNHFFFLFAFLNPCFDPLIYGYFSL
Sequence of KiSS-1 receptor (Homo sapiens) (Q969F8 whole entry, looked up): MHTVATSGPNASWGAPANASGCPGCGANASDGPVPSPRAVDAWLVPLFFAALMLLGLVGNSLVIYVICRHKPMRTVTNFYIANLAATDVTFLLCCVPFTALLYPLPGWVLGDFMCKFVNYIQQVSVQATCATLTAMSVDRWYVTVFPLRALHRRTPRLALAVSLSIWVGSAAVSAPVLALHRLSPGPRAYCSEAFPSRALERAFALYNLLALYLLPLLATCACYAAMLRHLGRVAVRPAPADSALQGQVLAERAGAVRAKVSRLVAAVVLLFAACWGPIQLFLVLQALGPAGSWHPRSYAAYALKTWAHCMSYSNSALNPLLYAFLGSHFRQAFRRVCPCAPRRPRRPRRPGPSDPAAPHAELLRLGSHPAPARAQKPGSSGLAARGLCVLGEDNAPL
Sequence of Beta-2 adrenergic receptor (Homo sapiens) (P07550 whole entry, looked up): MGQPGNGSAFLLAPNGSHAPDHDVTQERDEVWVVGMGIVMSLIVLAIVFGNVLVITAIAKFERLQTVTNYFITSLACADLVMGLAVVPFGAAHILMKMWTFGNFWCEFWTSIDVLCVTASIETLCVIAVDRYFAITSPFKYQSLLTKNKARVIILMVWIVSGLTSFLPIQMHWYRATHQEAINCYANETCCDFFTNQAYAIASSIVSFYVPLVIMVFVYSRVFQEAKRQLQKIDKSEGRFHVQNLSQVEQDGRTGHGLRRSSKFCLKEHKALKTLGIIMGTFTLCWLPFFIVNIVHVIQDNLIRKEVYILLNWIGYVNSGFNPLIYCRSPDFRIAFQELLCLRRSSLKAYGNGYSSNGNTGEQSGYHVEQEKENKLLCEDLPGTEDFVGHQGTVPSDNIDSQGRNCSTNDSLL
Sequence of 5-hydroxytryptamine receptor 2A (Homo sapiens) (P28223 whole entry, looked up): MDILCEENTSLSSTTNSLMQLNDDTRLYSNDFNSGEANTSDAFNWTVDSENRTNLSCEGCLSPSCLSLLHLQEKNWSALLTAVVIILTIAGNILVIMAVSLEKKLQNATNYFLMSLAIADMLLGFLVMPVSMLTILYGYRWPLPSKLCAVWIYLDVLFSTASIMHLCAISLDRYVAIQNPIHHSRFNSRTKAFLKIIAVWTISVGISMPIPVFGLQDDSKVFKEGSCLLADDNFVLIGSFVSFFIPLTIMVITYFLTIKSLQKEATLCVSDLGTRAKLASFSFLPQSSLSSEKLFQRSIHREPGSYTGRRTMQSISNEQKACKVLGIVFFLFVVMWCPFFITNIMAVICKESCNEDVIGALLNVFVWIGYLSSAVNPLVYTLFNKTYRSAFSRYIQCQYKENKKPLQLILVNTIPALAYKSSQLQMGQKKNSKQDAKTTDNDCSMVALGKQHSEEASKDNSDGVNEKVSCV
Sequence of D(2) dopamine receptor (Homo sapiens) (P14416 whole entry, looked up): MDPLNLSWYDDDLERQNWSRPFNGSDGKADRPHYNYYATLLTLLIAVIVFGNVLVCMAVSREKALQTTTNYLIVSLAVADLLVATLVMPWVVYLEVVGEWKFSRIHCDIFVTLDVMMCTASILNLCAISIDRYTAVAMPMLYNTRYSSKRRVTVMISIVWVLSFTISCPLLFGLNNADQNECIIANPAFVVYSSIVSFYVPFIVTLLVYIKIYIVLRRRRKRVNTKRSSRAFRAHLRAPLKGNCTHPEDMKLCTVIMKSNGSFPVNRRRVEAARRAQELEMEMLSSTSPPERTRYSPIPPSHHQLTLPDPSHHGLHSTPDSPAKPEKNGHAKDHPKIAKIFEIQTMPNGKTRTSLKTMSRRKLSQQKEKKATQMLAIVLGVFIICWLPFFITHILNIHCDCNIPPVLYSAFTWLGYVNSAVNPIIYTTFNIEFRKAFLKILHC
Sequence of Muscarinic acetylcholine receptor M1 (Homo sapiens) (P11229 whole entry, looked up): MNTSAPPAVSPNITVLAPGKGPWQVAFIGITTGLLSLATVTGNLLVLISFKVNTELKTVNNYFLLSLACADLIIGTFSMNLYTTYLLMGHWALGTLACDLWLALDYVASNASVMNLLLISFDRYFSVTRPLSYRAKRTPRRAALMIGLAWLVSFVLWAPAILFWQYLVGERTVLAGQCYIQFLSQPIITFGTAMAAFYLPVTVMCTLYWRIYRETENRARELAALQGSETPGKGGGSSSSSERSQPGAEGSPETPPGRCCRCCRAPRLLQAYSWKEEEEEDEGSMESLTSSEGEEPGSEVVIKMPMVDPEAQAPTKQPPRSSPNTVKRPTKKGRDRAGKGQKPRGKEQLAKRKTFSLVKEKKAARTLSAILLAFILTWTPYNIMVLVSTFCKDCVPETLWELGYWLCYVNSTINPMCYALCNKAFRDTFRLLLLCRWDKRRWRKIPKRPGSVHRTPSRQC

Cc1ccccc1N1C(=O)c2cc(S(N)(=O)=O)c(Cl)cc2NC1C (stereo not drawn)
not listed: [13] | [14] | [15] | [16] | [17] | [18] | [19] | [20]
inactive: all other assays above

COc1ccc(Nc2ccc(OC)cc2)cc1
active: [2] 27.8 µM
not listed: [10] | [20]
inactive: all other assays above

CC(C)Cc1nccs1
not listed: [10] | [17] | [19] | [20]
inactive: all other assays above

COc1ccc(C(C)=O)cc1
not listed: [12] | [13] | [15]
inactive: all other assays above

Nc1ncnc2c1ncn2[C@@H]1O[C@H](CO)[C@@H](O)[C@H]1O
not listed: [10] | [12] | [19] | [20]
inactive: all other assays above

CCCSS/C(CCO)=C(\C)N(C=O)Cc1cnc(C)nc1N
active: [2] 29.8 µM
not listed: [10] | [12]
inactive: all other assays above

CN(C)Cc1ccccc1
not listed: [10]
inactive: all other assays above

O=C1Nc2cc(Cl)ccc2Oc2ccccc21
not listed: [13] | [14] | [17] | [18] | [20]
inactive: all other assays above

CN1CCN(C2=Nc3ccccc3Oc3ccc(Cl)cc32)CC1
not listed: [11] | [12] | [13] | [17] | [18] | [20]
inactive: all other assays above

CC1=C2[C@@H]([C@H](C)CC[C@H]2/C=C(\C)C(=O)O)[C@H](O)C1
active: [15] 0.0026 µM
not listed: [13] | [14] | [17] | [20]
inactive: all other assays above

CN1C[C@H](C(=O)N[C@]2(C)O[C@@]3(O)[C@@H]4CCCN4C(=O)[C@H](Cc4ccccc4)N3C2=O)C[C@@H]2c3cccc4[nH]cc(c34)C[C@H]21
inactive: [1] | [2] | [3] | [4] | [5] | [6] | [7] | [8] | [9] | [10]
active: [19] 0.022 µM

Cc1cc(O)c(C(C)(C)C)cc1C(C)(C)C
active: [1] 27.3 µM | [3] 38.9 µM | [8] 18.2 µM | [9] 40.8 µM | [13] 18.8 µM | [14] 34.7 µM | [12] 43.3 µM
not listed: [10] | [11] | [17] | [18] | [20]
inactive: all other assays above

CCc1ccc(CC)cc1
not listed: [9] | [19]
inactive: all other assays above

O=C(Nc1ccccc1)c1cc([N+](=O)[O-])ccc1Cl
active: [2] 61.1 µM
not listed: [10] | [11] | [14] | [17] | [18]
inactive: all other assays above

CC1=NN(c2ccc(C(=O)O)cc2)C(=O)C1
not listed: [9] | [12]
inactive: all other assays above
